Laboratory results: PubChem BioAssay AID1159580 (chemical genetic matrix, 2015)
Out of some 5,500 compounds screened, about 2,000 (36%) were called active. About 18% were inconclusive and are not listed. Rule as the data show it: active = normalized growth mostly below about 0.91 (no sharp cut-off); inconclusive = no clear call, values can overlap the other calls; inactive = mostly above about 0.92. This is one part of the list.

Assay: chemical genetic growth profiling, strain panel (AID 1159580);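 also: tested at 20 µM; growth read once vehicle control cultures reached saturation at 30 °C; 1 = growth at the plate median or of vehicle wells; lower values mean less growth of the strain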
Conditions: growth OD

Measured: normalized growth

CCCCCC(C)N (configuration not stated)
inactive: S. cerevisiae deletion strains, locus YJR075W, strain HOC1, stronger effect = lower value 1.02 | S. cerevisiae deletion strains, locus YKL009W, strain mrt4, stronger effect = lower value 0.946 | S. cerevisiae deletion strains, locus YKL068W, stronger effect = lower value 1 | S. cerevisiae deletion strains, locus YKL085W, strain MDH1 (second series), stronger effect = lower value 1.05 | S. cerevisiae deletion strains, locus YKL085W, strain MDH1, stronger effect = lower value 1.05 | S. cerevisiae deletion strains, locus YKL160W, strain elf1, stronger effect = lower value 1.03 | S. cerevisiae deletion strains, locus YKL190W, strain CNB1, stronger effect = lower value 1.02 | S. cerevisiae deletion strains, locus YKR001C, strain vps1, stronger effect = lower value 0.988 | S. cerevisiae deletion strains, locus YKR026C, strain gcn3, stronger effect = lower value 1.03 | S. cerevisiae deletion strains, locus YKR091W, strain srl3, stronger effect = lower value 1.02 | S. cerevisiae deletion strains, locus YLL001W, strain dnm1, stronger effect = lower value 1.03 | S. cerevisiae deletion strains, locus YLL026W, stronger effect = lower value 1.03 | S. cerevisiae deletion strains, locus YLL041C, strain sdh2, stronger effect = lower value 1.02 | S. cerevisiae deletion strains, locus YLR027C, strain aat2, stronger effect = lower value 1.03 | S. cerevisiae deletion strains, locus YLR039C, strain RIC1, stronger effect = lower value 1.04 | S. cerevisiae deletion strains, locus YLR058C, strain SHM2, stronger effect = lower value 1.02 | S. cerevisiae deletion strains, locus YLR102C, strain apc9, stronger effect = lower value 0.995 | S. cerevisiae deletion strains, locus YLR113W, strain HOG1, stronger effect = lower value 0.978 | S. cerevisiae deletion strains, locus YLR221C, strain rsa3, stronger effect = lower value 1.03 | S. cerevisiae deletion strains, locus YLR258W, strain gsy2, stronger effect = lower value 1.02 | S. cerevisiae deletion strains, locus YLR262C, strain YPT6 (second series), stronger effect = lower value 1.05 | S. cerevisiae deletion strains, locus YLR262C, strain YPT6, stronger effect = lower value 1.05 | S. cerevisiae deletion strains, locus YLR268W, strain sec22, stronger effect = lower value 0.972 | S. cerevisiae deletion strains, locus YLR320W, strain mms22, stronger effect = lower value 1.04 | S. cerevisiae deletion strains, locus YLR330W, strain CHS5, stronger effect = lower value 1.01 | S. cerevisiae deletion strains, locus YLR342W, strain FKS1 (second series), stronger effect = lower value 1.03 | S. cerevisiae deletion strains, locus YLR342W, strain FKS1, stronger effect = lower value 1.03 | S. cerevisiae deletion strains, locus YLR357W, strain rsc2, stronger effect = lower value 1.05 | S. cerevisiae deletion strains, locus YLR370C, strain arc18, stronger effect = lower value 1.04 | S. cerevisiae deletion strains, locus YLR371W, strain rom2, stronger effect = lower value 0.989 | S. cerevisiae deletion strains, locus YLR384C, strain iki3, stronger effect = lower value 1.02 | S. cerevisiae deletion strains, locus YLR418C, strain cdc73, stronger effect = lower value 0.994 | S. cerevisiae deletion strains, locus YML016C, strain PPZ1, stronger effect = lower value 1.01 | S. cerevisiae deletion strains, locus YML032C, strain rad52, stronger effect = lower value 0.986 | S. cerevisiae deletion strains, locus YML120C, strain ndi1, stronger effect = lower value 1.03 | S. cerevisiae deletion strains, locus YML124C, strain tub3, stronger effect = lower value 0.997 | S. cerevisiae deletion strains, locus YMR058W, strain fet3, stronger effect = lower value 1.02 | S. cerevisiae deletion strains, locus YMR078C, strain ctf18, stronger effect = lower value 0.98 | S. cerevisiae deletion strains, locus YMR125W, strain sto1, stronger effect = lower value 1.03 | S. cerevisiae deletion strains, locus YMR129W, stronger effect = lower value 1.02 | S. cerevisiae deletion strains, locus YMR205C, strain PFK2, stronger effect = lower value 1.05 | S. cerevisiae deletion strains, locus YMR223W, strain ubp8, stronger effect = lower value 1.02 | S. cerevisiae deletion strains, locus YMR231W, strain pep5, stronger effect = lower value 1.03 | S. cerevisiae deletion strains, locus YMR263W, strain SAP30, stronger effect = lower value 1.02 | S. cerevisiae deletion strains, locus YMR307W, strain GAS1, stronger effect = lower value 1.03 | S. cerevisiae deletion strains, locus YNL067W, strain RPL9B, stronger effect = lower value 1.01 | S. cerevisiae deletion strains, locus YNL071W, strain lat1, stronger effect = lower value 1.03 | S. cerevisiae deletion strains, locus YNL128W, strain TEP1, stronger effect = lower value 1.01 | S. cerevisiae deletion strains, locus YNL153C, strain GIM3, stronger effect = lower value 1.01 | S. cerevisiae deletion strains, locus YNL183C, strain NPR1, stronger effect = lower value 0.943 | S. cerevisiae deletion strains, locus YNL209W, strain ssb2, stronger effect = lower value 1.03 | S. cerevisiae deletion strains, locus YNL233W, strain BNI4, stronger effect = lower value 1.02 | S. cerevisiae deletion strains, locus YNL248C, strain rpa49, stronger effect = lower value 1.03 | S. cerevisiae deletion strains, locus YNL250W, strain rad50, stronger effect = lower value 0.994 | S. cerevisiae deletion strains, locus YNL271C, strain bni1, stronger effect = lower value 0.985 | S. cerevisiae deletion strains, locus YNL298W, strain CLA4, stronger effect = lower value 0.989 | S. cerevisiae deletion strains, locus YNL307C, strain MCK1, stronger effect = lower value 0.999 | S. cerevisiae deletion strains, locus YNL322C, strain KRE1 (second series), stronger effect = lower value 1.04 | S. cerevisiae deletion strains, locus YNL322C, strain KRE1, stronger effect = lower value 1.01 | S. cerevisiae deletion strains, locus YNR049C, strain mso1, stronger effect = lower value 1.03 | S. cerevisiae deletion strains, locus YNR052C, strain pop2, stronger effect = lower value 0.988 | S. cerevisiae deletion strains, locus YOL006C, strain TOP1, stronger effect = lower value 1.01 | S. cerevisiae deletion strains, locus YOL012C, strain htz1 1.25 | S. cerevisiae deletion strains, locus YOL147C, strain pex11, stronger effect = lower value 1 | S. cerevisiae deletion strains, locus YOR001W, strain rrp6, stronger effect = lower value 1 | S. cerevisiae deletion strains, locus YOR061W, strain CKA2, stronger effect = lower value 1.02 | S. cerevisiae deletion strains, locus YOR069W, strain VPS5, stronger effect = lower value 1.01 | S. cerevisiae deletion strains, locus YOR070C, strain gyp1, stronger effect = lower value 1.02 | S. cerevisiae deletion strains, locus YOR080W, strain dia2, stronger effect = lower value 1.04 | S. cerevisiae deletion strains, locus YOR083W, strain WHI5, stronger effect = lower value 1.02 | S. cerevisiae deletion strains, locus YOR106W, strain vam3, stronger effect = lower value 1.04 | S. cerevisiae deletion strains, locus YOR136W, strain idh2, stronger effect = lower value 0.988 | S. cerevisiae deletion strains, locus YOR144C, strain elg1, stronger effect = lower value 0.992 | S. cerevisiae deletion strains, locus YOR184W, strain ser1, stronger effect = lower value 0.982 | S. cerevisiae deletion strains, locus YOR231W, strain MKK1, stronger effect = lower value 0.997 | S. cerevisiae deletion strains, locus YOR265W, strain rbl2, stronger effect = lower value 1.02 | S. cerevisiae deletion strains, locus YOR270C, strain vph1, stronger effect = lower value 1.07 | S. cerevisiae deletion strains, locus YOR290C, strain snf2, stronger effect = lower value 1.02 | S. cerevisiae deletion strains, locus YOR316C, strain cot1, stronger effect = lower value 0.999 | S. cerevisiae deletion strains, locus YPL051W, strain arl3, stronger effect = lower value 1.01 | S. cerevisiae deletion strains, locus YPL055C, strain LGE1, stronger effect = lower value 1.03 | S. cerevisiae deletion strains, locus YPL078C, strain atp4, stronger effect = lower value 1.03 | S. cerevisiae deletion strains, locus YPL106C, strain sse1, stronger effect = lower value 1.03 | S. cerevisiae deletion strains, locus YPL240C, strain hsp82, stronger effect = lower value 1.03 | S. cerevisiae deletion strains, locus YPL241C, strain CIN2, stronger effect = lower value 1 | S. cerevisiae deletion strains, locus YPL256C, strain CLN2, stronger effect = lower value 0.992 | S. cerevisiae deletion strains, locus YPR119W, strain clb2, stronger effect = lower value 0.989 | S. cerevisiae deletion strains, locus YPR141C, strain kar3, stronger effect = lower value 0.99 | S. cerevisiae deletion strains, locus YPR163C, strain tif3, stronger effect = lower value 0.992 | S. cerevisiae deletion strains, locus YPR167C, strain met16, stronger effect = lower value 0.998 | S. cerevisiae deletion strains, strain wtn01, stronger effect = lower value 0.997 | S. cerevisiae strains, strain wild type, stronger effect = lower value 1.01
